Measurements published in PubChem BioAssay (NCI).
“And” between values parts separate entries of the source, which are not always exact repeats. Equal entries are not always repeated. Compounds without any hit were thinned out: in the full panel of roughly 79,000, 15% have a hit. A structure can be active in one record and inactive in another. The source made the active and inactive calls. No stated cut-off is given here; in the data, active means growth inhibition above about 70%; inactive means the rest.

What was measured:
[1] = NCI Yeast Anticancer Drug Screen. Data for the rad50 strain (AID 155);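 further: 0% = growth of vehicle-only cultures of the same strain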; conditions: S. cerevisiae rad50 strain growth inhibition, stronger effect = higher value
Outline: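 Growth of the mutant yeast was measured after compound exposure and referenced to vehicle-treated cultures.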

[2] = NCI Yeast Anticancer Drug Screen. Data for the mec2-1 strain (AID 157); conditions: S. cerevisiae mec2-1 strain, stronger effect = higher value
Outline: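 Cells of the genetically defined mec2-1 yeast strain are incubated with test compound. Inhibition of growth is calculated against vehicle-treated controls.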

[3] = NCI Yeast Anticancer Drug Screen. Data for the sgs1 mgt1 strain (AID 161);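 further: 0% = growth of cultures given vehicle only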; conditions: S. cerevisiae sgs1 mgt1 strain, stronger effect = higher value
Outline: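 Genetically altered yeast, compound exposure, growth inhibition relative to vehicle.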

[4] = NCI Yeast Anticancer Drug Screen. Data for the cln2 rad14 strain (AID 165);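 further: 0% = growth equal to vehicle treated cultures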; conditions: S. cerevisiae cln2 rad14 strain, stronger effect = higher value
Outline: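 The screen exposed genetically defined yeast (cln2 rad14) to test compounds and scored growth inhibition relative to vehicle-treated controls.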

[5] = NCI Yeast Anticancer Drug Screen. Data for the bub3 strain (AID 167); conditions: S. cerevisiae bub3 mutant strain, stronger effect = higher value
Outline: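 Whole-cell yeast assay. The mutant strain was incubated with compounds, and growth inhibition was determined by comparison with vehicle-treated cells.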

[6] = NCI Yeast Anticancer Drug Screen. Data for the mlh1 rad18 strain (AID 175); conditions: S. cerevisiae mlh1 rad18 strain growth inhibition, stronger effect = higher value
Outline: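 Compound-treated yeast growth, normalised to vehicle controls. Strain bears defined DNA repair mutations.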

[7] = at 5.0 µM (retest, dose inferred, filed as 0.5)
[8] = at 50.0 µM (retest, dose inferred, filed as 5.0)

Measured: growth inhibition

O=C1c2ccccc2C(=O)N1CC[P+](c1ccccc1)(c1ccccc1)c1ccccc1
inactive: [1]; [7] 48% | [2]; [7] 36% | [2]; at 50.0 µM 58.5% and 46.8% | [3]; [7] 20% | [3]; [8] 69% | [3]; at 50.0 µM 63.5% and 62.5% | [4]; [7] -5% | [4]; [8] 47% | [4]; at 50.0 µM 20.8% and 40% | [5]; [7] 30% | [5]; at 50.0 µM 57.9% and 43.3% | [6]; [7] 43% | [6]; at 50.0 µM 63.1% and 54.9%
70.5% (active) and 58.6% (inactive): [1]; at 50.0 µM
active: [1]; [8] 79% | [2]; [8] 87% | [5]; [8] 79% | [6]; [8] 85%

Oc1ccc2ccccc2c1Cc1c(O)ccc2ccccc12
44.1% (inactive) and 99.5% (active): [3]; at 50.0 µM
active: [1]; [8] 86% | [2]; [8] 96% | [4]; [8] 95% | [5]; [8] 95% | [6]; [8] 89%
inactive: [1]; [7] -1% | [2]; [7] 11% | [2]; at 50.0 µM 29.8% and 22.7% | [3]; [7] 7% | [3]; [8] 53% | [4]; [7] -25% | [5]; [7] -6% | [5]; at 50.0 µM 16.2% and 48.6% | [6]; [7] -8%
21.6% (inactive) and 97.8% (active): [4]; at 50.0 µM
33% (inactive) and 99.2% (active): [1]; at 50.0 µM
16.4% (inactive) and 99.3% (active): [6]; at 50.0 µM

O=C(c1ccccc1)C(c1ccccc1)C(O)c1ccc([N+](=O)[O-])cc1 (stereo unspecified)
active: [1]; [8] 89% and 99% | [1]; at 50.0 µM 96% and 98.2% | [2]; [8] 96% and 99% | [2]; at 50.0 µM 98.4% and 99.5% | [3]; [8] 94% and 99% | [3]; at 50.0 µM 97.1% and 98.8% | [4]; [8] 96% and 99% | [4]; at 50.0 µM 94.8% and 99.2% | [5]; [8] 92% and 99% | [5]; at 50.0 µM 95.6% and 98.9% | [6]; [8] 95% and 99% | [6]; at 50.0 µM 96.7% and 99.5%
inactive: [1]; [7] 9% and 2% | [2]; [7] 13% and -8% | [3]; [7] 6% and -14% | [4]; [7] 9% and 3% | [5]; [7] 19% and 1% | [6]; [7] 11% and 6%

CC(C)(C)c1ccc(-c2c3ccccc3cc3ccccc23)cc1
inactive: [1]; [7] -1% | [1]; [8] -1% | [1]; at 50.0 µM -2.45% | [2]; [7] -1% | [2]; [8] -1% | [2]; at 50.0 µM -4.85% | [3]; [7] -5% | [3]; [8] -2% | [3]; at 50.0 µM 7.55% | [4]; [7] 2% | [4]; [8] -1% | [4]; at 50.0 µM 30.1% | [5]; [7] 1% | [5]; [8] 16% | [5]; at 50.0 µM 0.8% | [6]; [7] -1% | [6]; [8] 2% | [6]; at 50.0 µM -2.2%

NC(CCCCNC(=O)c1ccccc1)C(=O)O (stereo unspecified)
inactive: [1]; [7] -1% | [1]; [8] 4% | [1]; at 50.0 µM 17.2% and -18.6% | [2]; [7] 3% | [2]; [8] 2% | [2]; at 50.0 µM 5.85% and -22.1% | [3]; [7] 0% | [3]; [8] -3% | [3]; at 50.0 µM 0.1% and -35.4% | [4]; [7] 3% | [4]; [8] 4% | [5]; [7] 17% | [5]; [8] -2% | [5]; at 50.0 µM -5% and -23.4% | [6]; [7] -3% | [6]; [8] -3% | [6]; at 50.0 µM -1.1% and -21.9%
91.9% (active) and -28.2% (inactive): [4]; at 50.0 µM

CCCCCCC(CCCCCCCCCCC(=O)OCC(CC)CC)OC(=O)CC (stereo unspecified)
inactive: [1]; [7] -4% | [1]; [8] -4% | [1]; at 50.0 µM 21.2% | [2]; [7] -3% | [2]; [8] -6% | [2]; at 50.0 µM 7.9% | [3]; [7] -4% | [3]; [8] -23% | [3]; at 50.0 µM 7.4% | [4]; [7] -2% | [4]; [8] -13% | [4]; at 50.0 µM 21.4% | [5]; [7] -3% | [5]; [8] -5% | [5]; at 50.0 µM -6.9% | [6]; [7] -3% | [6]; [8] -6% | [6]; at 50.0 µM 39.5%

CN(C)c1ccc(/C=C/c2sc3ccccc3[n+]2C)cc1
inactive: [1]; [7] -39% and 14% | [2]; [7] -16% and 49% | [3]; [7] -2% and 16% | [4]; [7] -2% and 13% | [5]; [7] 12% and -4% | [6]; [7] 7% and 22%
active: [1]; [8] 99% and 98% | [1]; at 50.0 µM 99.2% | [2]; [8] 99% | [2]; at 50.0 µM 99.2% and 99.4% | [3]; [8] 72% and 99% | [3]; at 50.0 µM 99.5% and 99.4% | [4]; [8] 99% and 98% | [4]; at 50.0 µM 98.8% and 99.3% | [5]; [8] 99% | [5]; at 50.0 µM 99.4% and 99.3% | [6]; [8] 99% | [6]; at 50.0 µM 99.3% and 99.2%
